Laboratory results as given in article PMC5540273 (PLoS ONE, 2017).

tested on: WEE2; conditions: concentration: 1 μM, replicates: in singlicate; n = 1
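Also: KINOMEscan kinase panel screen.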

Compound	%Inh [%]
Fc1cccc(COc2nnc(-c3ccc4c(c3)CCO4)o2)c1	19
COc1ccc(CNC(=O)NC2CCN(c3ccnc(Nc4cc(OC)c(OC)c(OC)c4)n3)C2)cc1 (stereo not shown) [GSK1379748]	0
O=C(Nc1n[nH]c2nc(-c3nccs3)c(Br)cc12)C1CCCC1 [SB-742609]	1
Cc1csc(-c2nc(Nc3ccncc3)c3ccccc3n2)n1 [GW869640]	12
O=C(Nc1n[nH]c2nc(-c3nccs3)c(Br)cc12)C1CC1 [SB-742251]	7

tested on: WNK1; conditions: concentration: 1 μM, replicates: in singlicate; n = 1

Compound	%Inh [%]
Nc1ncnc2[nH]c(-c3ccccc3)nc12 [AH5015]	10
Cc1cc(-c2ccc3c(c2)CC[C@@H](N[C@@H](C)c2ccccc2)C3)cnc1N.Cl [GW412617]	0
Cc1ccc(-c2cc(-c3c[nH]nc3-c3ccccn3)ccn2)cc1 [GW684088]	6
O=C(Nc1n[nH]c2cc(-c3cccc(F)c3F)ccc12)C1CC1 [SB-733894]	0
O=C(Nc1ccc2c(c1)OCO2)NC1CCN(c2ccnc(Nc3ccc(F)cc3)n2)C1 (stereo not shown) [GSK1379724]	8
O=c1cc(N2CCOCC2)nc2n(Cc3cccc(Cl)c3Cl)ccn12 [GSK2286295]	0
COc1cccc(NC(=O)NC2CCN(c3ccnc(Nc4ccc(F)cc4)n3)C2)c1 (stereo not shown) [GSK1379721]	5
CN(C)CCN(C)C(=O)c1cc(-c2ccncc2)c(-c2ccc(Cl)c(O)c2)o1.Cl.Cl [SB-710397]	15
CC(C)(C)c1ccc(C(=O)Nc2cn3cc(Cl)ccc3n2)cc1	0
COc1cc2nccc(Nc3ccc(NC(=O)c4ccc(C)cc4)c(O)c3)c2cc1OC.Cl [GW440132]	7
O=C1NC(=O)C(N2CCc3ccccc32)=C1c1ccccc1Cl [SB-373598]	0
COc1cc2ncn(-c3cc(OCC4CCCO4)c(C(N)=O)s3)c2cc1OC (stereo not shown) [GSK204607]	0
COc1cc(Nc2nccc(N3CCC(NC(=O)Nc4cc(C)ccc4C)C3)n2)cc(OC)c1OC (stereo not shown) [GSK1379762]	1
Cl.NC(=O)c1cccc(Nc2nccc(Nc3ccc(Oc4cccc(Cl)c4)c(Cl)c3)n2)c1 [GW659008]	0
COc1ccccc1CNC(=O)c1cc(C(=O)c2ccccc2C)c[nH]1 [GSK364507]	10
COc1cc2ncnc(Nc3ccc4nc(-c5ccccc5)[nH]c4c3)c2cc1OC.Cl [GW282450]	10
NC(=O)c1nnc2ccccc2c1N	8

Compound	%Inh [%]
CN1C(=O)C(Nc2ccc(Cl)c(C(=O)O)c2)=C(c2ccc(Cl)cc2)C1=O [SB-404290]	0
Cc1cccc(-c2cc(Nc3ccncc3)c3ccccc3n2)n1 [GSK223675]	4
Cc1ccc(NC(=O)Nc2cc(C(C)(C)C)nn2-c2ccccc2)cc1 [GSK1014915]	9
Cn1ccc2ncnc(Oc3ccc(Nc4nc5ccccc5[nH]4)cc3)c21	0
CCn1c(-c2cccnc2O)nc2cnccc21 [SB-736715]	0
COc1ccc(C2=C(Nc3cccc(C(=O)O)c3)C(=O)NC2=O)cc1 [SB-390765]	49
Fc1cc(Cl)ccc1Nc1ccnc2cc(I)ccc12 [GW551191]	3
CS(=O)(=O)c1ccc(-c2c(-c3ncn[nH]3)sc(N3CCOCC3)c2C#N)cc1	0
Cn1ccc2ncnc(Oc3ccc(NC(=O)Nc4ccccc4)cc3)c21	0
Cc1cccc(-c2nc(Nc3ccc4[nH]ncc4c3)c3ccccc3n2)n1 [GW857175]	0
CC1=C(C(=O)Nc2cc3cn[nH]c3cc2F)C(c2ccc(C(F)(F)F)cc2)CC(=O)N1 (stereo not shown) [GSK429286]	20
Cc1cccc(-c2nc(C)cc(Nc3ccncc3)n2)n1 [GSK257997]	6
Fc1cccc(COc2nnc(-c3ccc4c(c3)CCO4)o2)c1	0
COc1ccc(CNC(=O)NC2CCN(c3ccnc(Nc4cc(OC)c(OC)c(OC)c4)n3)C2)cc1 (stereo not shown) [GSK1379748]	7
O=C(Nc1n[nH]c2nc(-c3nccs3)c(Br)cc12)C1CCCC1 [SB-742609]	10
Cc1csc(-c2nc(Nc3ccncc3)c3ccccc3n2)n1 [GW869640]	37
O=C(Nc1n[nH]c2nc(-c3nccs3)c(Br)cc12)C1CC1 [SB-742251]	23

tested on: WNK2; conditions: concentration: 1 μM, replicates: in singlicate; n = 1

Compound	%Inh [%]
Nc1ncnc2[nH]c(-c3ccccc3)nc12 [AH5015]	9
Cc1cc(-c2ccc3c(c2)CC[C@@H](N[C@@H](C)c2ccccc2)C3)cnc1N.Cl [GW412617]	0
Cc1ccc(-c2cc(-c3c[nH]nc3-c3ccccn3)ccn2)cc1 [GW684088]	19
O=C(Nc1n[nH]c2cc(-c3cccc(F)c3F)ccc12)C1CC1 [SB-733894]	0
O=C(Nc1ccc2c(c1)OCO2)NC1CCN(c2ccnc(Nc3ccc(F)cc3)n2)C1 (stereo not shown) [GSK1379724]	3
O=c1cc(N2CCOCC2)nc2n(Cc3cccc(Cl)c3Cl)ccn12 [GSK2286295]	0
COc1cccc(NC(=O)NC2CCN(c3ccnc(Nc4ccc(F)cc4)n3)C2)c1 (stereo not shown) [GSK1379721]	8
CN(C)CCN(C)C(=O)c1cc(-c2ccncc2)c(-c2ccc(Cl)c(O)c2)o1.Cl.Cl [SB-710397]	0
CC(C)(C)c1ccc(C(=O)Nc2cn3cc(Cl)ccc3n2)cc1	0
COc1cc2nccc(Nc3ccc(NC(=O)c4ccc(C)cc4)c(O)c3)c2cc1OC.Cl [GW440132]	14
O=C1NC(=O)C(N2CCc3ccccc32)=C1c1ccccc1Cl [SB-373598]	2
COc1cc2ncn(-c3cc(OCC4CCCO4)c(C(N)=O)s3)c2cc1OC (stereo not shown) [GSK204607]	8
COc1cc(Nc2nccc(N3CCC(NC(=O)Nc4cc(C)ccc4C)C3)n2)cc(OC)c1OC (stereo not shown) [GSK1379762]	0
Cl.NC(=O)c1cccc(Nc2nccc(Nc3ccc(Oc4cccc(Cl)c4)c(Cl)c3)n2)c1 [GW659008]	0
COc1ccccc1CNC(=O)c1cc(C(=O)c2ccccc2C)c[nH]1 [GSK364507]	12
COc1cc2ncnc(Nc3ccc4nc(-c5ccccc5)[nH]c4c3)c2cc1OC.Cl [GW282450]	16
NC(=O)c1nnc2ccccc2c1N	0

Compound	%Inh [%]
CN1C(=O)C(Nc2ccc(Cl)c(C(=O)O)c2)=C(c2ccc(Cl)cc2)C1=O [SB-404290]	0
Cc1cccc(-c2cc(Nc3ccncc3)c3ccccc3n2)n1 [GSK223675]	0
Cc1ccc(NC(=O)Nc2cc(C(C)(C)C)nn2-c2ccccc2)cc1 [GSK1014915]	0
Cn1ccc2ncnc(Oc3ccc(Nc4nc5ccccc5[nH]4)cc3)c21	0
CCn1c(-c2cccnc2O)nc2cnccc21 [SB-736715]	24
COc1ccc(C2=C(Nc3cccc(C(=O)O)c3)C(=O)NC2=O)cc1 [SB-390765]	15
Fc1cc(Cl)ccc1Nc1ccnc2cc(I)ccc12 [GW551191]	11
CS(=O)(=O)c1ccc(-c2c(-c3ncn[nH]3)sc(N3CCOCC3)c2C#N)cc1	11
Cn1ccc2ncnc(Oc3ccc(NC(=O)Nc4ccccc4)cc3)c21	0
Cc1cccc(-c2nc(Nc3ccc4[nH]ncc4c3)c3ccccc3n2)n1 [GW857175]	51
CC1=C(C(=O)Nc2cc3cn[nH]c3cc2F)C(c2ccc(C(F)(F)F)cc2)CC(=O)N1 (stereo not shown) [GSK429286]	61
Cc1cccc(-c2nc(C)cc(Nc3ccncc3)n2)n1 [GSK257997]	6
Fc1cccc(COc2nnc(-c3ccc4c(c3)CCO4)o2)c1	0
COc1ccc(CNC(=O)NC2CCN(c3ccnc(Nc4cc(OC)c(OC)c(OC)c4)n3)C2)cc1 (stereo not shown) [GSK1379748]	30
O=C(Nc1n[nH]c2nc(-c3nccs3)c(Br)cc12)C1CCCC1 [SB-742609]	0
Cc1csc(-c2nc(Nc3ccncc3)c3ccccc3n2)n1 [GW869640]	0
O=C(Nc1n[nH]c2nc(-c3nccs3)c(Br)cc12)C1CC1 [SB-742251]	2
